Data from PubChem BioAssay (NCI).
This is part of a sample that, as a whole, favours compounds with a hit. Of some 83,000 tested, about 20% had one in any assay.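 96-well plates, one dose, 48 hours. Percent growth reported; active if below 10.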 A number with no mark means an inactive call. Calls of active or inactive are those of the source.

Each compound was assayed on HL-60(TB) leukemia (assay: NCI-60 one-dose screen, 48 h (100 = growth as untreated, 0 = no growth, -100 = all killed)). Settings: 10 µM unless noted.

Compound	growth
CCCCCCCCCCCCCCCCNCCC[C@@H](C)[C@H]1CC[C@H]2[C@@H]3[C@H](OCCCN)C[C@@H]4C[C@H](OCCCN)CC[C@]4(C)[C@H]3C[C@H](OCCCN)[C@]12C	4.5% (active)
COc1ccc(C(O)c2cc3c(N)c(C(=O)Nc4ccc(Br)cc4)sc3nc2C)cc1 (stereo not given)	-41.5% (active)
CCOC(=O)C(C(C)=O)c1nc2sc3cc(Cl)ccc3n2c(=N)c1C#N (stereo not given)	115%
COc1cc(/C=C2\COc3ccc(O)c(O)c3C2=O)cc(OC)c1	-29.8% (active)
O=C(Nc1cccc([N+](=O)[O-])c1)c1cc2ccccc2cc1O	-54.1% (active)
S=c1nc2oc(-c3ccccc3)c(-c3ccccc3)c2c(/N=C\c2ccco2)[nH]1	87.2%
O=C1C(Cl)=C(Nc2ccccc2)C(=O)C(Cl)=C1Nc1ccccc1	122%
COc1cc(C(=O)/C=C/c2c(-c3ccc(F)cc3)nc3sccn23)cc(OC)c1OC	32%
C=C1C(=O)O[C@H]2[C@H]1CC/C(COC(=O)c1cn(C)c3ccccc13)=C\CC[C@@]1(C)O[C@@H]21	2.98% (active)
C#CC[C@@H]1C[C@]2(C)[C@H]3CC=C4[C@H]5[C@@H](C)[C@H](C)CC[C@]5(C(=O)NCCCN5CCN(CCCN)CC5)CC[C@@]4(C)[C@]3(C)CC[C@H]2C(C)(C)[C@H]1OC(C)=O	-55.9% (active)
Nc1ccc(S(=O)(=O)Nc2ccnn2-c2ccccc2)cc1	102%
CCC(C)Oc1cc(/C=N/NC(=O)c2cnn3c2NC(c2ccccc2)C3)ccc1OC (stereo not given)	32.2%
CCc1c2c(nc3ccc(OCc4ccc(B5OC(C)(C)C(C)(C)O5)cc4)cc13)-c1cc3c(c(=O)n1C2)COC(=O)[C@]3(O)CC	-1.71% (active)
CCCCC(CC)COC(=O)C[N+](C)(C)CCOC(c1ccccc1)c1ccccc1 (stereo not given)	-56.7% (active)
N/C(=N\OC(=O)c1ccccc1)C(C(=O)NOC(=O)c1ccccc1)C1CCCCC1 (stereo not given)	1.73% (active)
